# Inconclusive results are not listed. A number with no mark means an inactive call. Active and inactive are the calls of the source. Unless noted, calls follow the shape of the dose curve; as a rule, active = well fitted cell-killing curve with a large enough effect in the repeat runs; inconclusive = weak or mixed curves, or effect the other way; inactive = no such curve, though single readings can be large or run the other way.
# Molecular target: Thyrotropin receptor (Homo sapiens) (UniProt P16473)
# Experiment: qHTS assay to identify small molecule antagonists of the thyroid stimulating hormone receptor (TSHR) signaling pathway (AID 1259385; calls by dose curve; also: nearly all actives have a fitted effect of over 20% in size)
# Conditions: TSHR-HEK293 cAMP HTRF, TSH-stimulated antagonist mode; series mostly up to 92.4 µM; activity change, negative = inhibition: at the top concentration
# How it was run: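 Antagonist mode: compound-treated TSHR-expressing HEK293 cells were stimulated with 1.5 ng/mL TSH (final) in presence of Ro20-1724 for 30 min at RT. HTRF cAMP detection after 1 h; each compound tested at 15 concentrations, triplicate.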
# % is scaled to controls: 0 for no effect and ±100 for the full control effect.
# Chain of Thyrotropin receptor (Homo sapiens) (P16473 whole entry, looked up): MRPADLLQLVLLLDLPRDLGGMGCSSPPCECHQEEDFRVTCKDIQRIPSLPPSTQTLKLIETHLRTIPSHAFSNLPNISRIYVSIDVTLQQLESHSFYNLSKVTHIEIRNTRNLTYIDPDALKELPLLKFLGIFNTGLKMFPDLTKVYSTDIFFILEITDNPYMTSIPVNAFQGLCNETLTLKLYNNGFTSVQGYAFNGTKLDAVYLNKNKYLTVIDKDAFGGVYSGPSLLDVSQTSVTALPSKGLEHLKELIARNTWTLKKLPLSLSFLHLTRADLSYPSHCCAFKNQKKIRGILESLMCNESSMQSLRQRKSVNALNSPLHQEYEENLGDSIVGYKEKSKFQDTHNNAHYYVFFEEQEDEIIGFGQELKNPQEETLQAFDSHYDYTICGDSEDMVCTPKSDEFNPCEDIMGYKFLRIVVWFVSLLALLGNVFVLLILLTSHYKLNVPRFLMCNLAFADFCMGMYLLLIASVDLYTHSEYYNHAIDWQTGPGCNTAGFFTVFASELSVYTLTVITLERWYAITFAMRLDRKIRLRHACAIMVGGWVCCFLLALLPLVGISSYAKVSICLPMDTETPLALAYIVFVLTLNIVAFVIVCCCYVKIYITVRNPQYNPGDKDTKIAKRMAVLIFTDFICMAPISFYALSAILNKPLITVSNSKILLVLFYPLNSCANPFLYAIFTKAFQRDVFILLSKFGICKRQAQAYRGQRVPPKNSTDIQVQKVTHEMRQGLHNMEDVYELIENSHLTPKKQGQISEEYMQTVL
row,SMILES,"activity change, negative = inhibition"
1,CCCCN1C=CN(C)C1,1.39% [at 19 µM]
2,CCCC(C)C(=O)OCC (configuration not stated),-1.49%
3,C[C@H]1C[C@H]2[C@@H]3CCC4=CC(=O)C=C[C@]4(C)[C@H]3C(=O)C[C@]2(C)[C@@]1(O)C(=O)CO,-0.586% [at 42.5 µM]
4,CC[N+](C)(CC)CCOC(=O)C1c2ccccc2Oc2ccccc21,2.22% [at 42.5 µM]
5,CO/N=C(\C(=O)N[C@@H]1C(=O)N2C(C(=O)O)=C(CSc3nc(=O)c(O)nn3C)CS[C@H]12)c1csc(N)n1,-1.59% [at 42.5 µM]
6,CC(=O)N[C@H]1[C@H]([C@H](O)[C@H](O)CO)OC(C(=O)O)=C[C@@H]1N=C(N)N,2.48% [at 42.5 µM]
7,CCOc1ccc2nc(S(N)(=O)=O)sc2c1,2.02% [at 42.5 µM]
8,O=S(=O)(O)c1cccc2c(S(=O)(=O)O)cccc12,2.56%
9,NC(=O)N[C@@H](CCC(=O)O)C(=O)O,2.12% [at 42.5 µM]
10,CNCC(O)c1ccc(O)c(O)c1 (configuration not stated),2.42% [at 42.5 µM]
11,[Ca+2],0.811%
12,Nc1ccccn1,2.4%
13,O=C(O)CC(C(=O)O)S(=O)(=O)O (configuration not stated),-1.69%
14,CC(=O)C1CCCCC1=O (configuration not stated),-2.53%
15,CO[C@@]1(NC(=O)C(C(=O)O)c2ccc(O)cc2)C(=O)N2C(C(=O)O)=C(CSc3nnnn3C)CO[C@@H]21 (some centres not stated),-3.34% [at 42.5 µM]
16,O=S(=O)(O)c1cccc2ccccc12,0.422%
17,CC[N+](CC)(CC(=O)Nc1c(C)cccc1C)Cc1ccccc1 (tested in a mixture with another compound),-0.547% [at 42.5 µM]
18,CN(C)C(=O)Oc1cccc([N+](C)(C)C)c1,0.91% [at 42.5 µM]
19,CC(C)(C)C(=O)Oc1ccc(S(=O)(=O)Nc2ccccc2C(=O)NCC(=O)O)cc1,2.38% [at 42.5 µM]
20,Cc1c(N)c(=O)n(-c2ccccc2)n1C,0.725% [at 42.5 µM]
21,O=C(O)CCCC[P+](c1ccccc1)(c1ccccc1)c1ccccc1,1.6% [at 42.5 µM]
22,COc1cc(C)nc(-n2nc(C)cc2OC)n1,1.52% [at 42.5 µM]
23,CCCCCCCCCCCCCCCCCCO,1.98% [at 42.5 µM]
24,Cc1ccc(C(=O)c2ccc(CC(=O)O)n2C)cc1,-0.742% [at 42.5 µM]
25,CCCCCCCCCCCCCCC(=O)O,-5.84%
26,NCCCC(N)(C(=O)O)C(F)F (configuration not stated),0.53% [at 42.5 µM]
27,Cc1coc2ccccc2c1=O,-0.341% [at 42.5 µM]
28,CC(C)COC(=O)c1ccc(N)cc1,-3.64% [at 42.5 µM]
29,CN1[C@@H]2CC[C@H]1CC(OC(=O)C(O)c1ccccc1)C2 (some centres not stated),3.03% [at 42.5 µM]
30,COc1cccc(OC)c1C(=O)N[C@@H]1C(=O)N2[C@@H]1SC(C)(C)[C@@H]2C(=O)O,-0.187% [at 42.5 µM]

# Tested on: not listed separately
# Experiment: qHTS assay to identify small molecule agonists of the estrogen receptor alpha (ER-alpha) signaling pathway in the presence of an antagonist - cell viability counter screen (AID 1259386);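 also: cells exposed to compounds for 22 h at 37 °C before the viability read; nearly all actives have a fitted effect of over 30% in size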; also: potency is read from the fitted curve at half-maximal effect
# Conditions: VM7Luc4E2 viability, CellTiter-Fluor fluorescence, 22 h; series mostly up to 92.4 µM; activity change, negative = cytotoxicity: at the top concentration
# How it was run: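 The test measures whether compounds kill ER-alpha reporter cells (VM7Luc4E2) under antagonist co-treatment (ICI-182,780, 10.0nM). Fluorescence from CellTiter-Fluor is read after a 22hr exposure.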
SMILES,"activity change, negative = cytotoxicity",Potency
CCCCN1C=CN(C)C1,0.508% [at 19 µM],–
CCCC(C)C(=O)OCC (configuration not stated),3.35%,–
C[C@H]1C[C@H]2[C@@H]3CCC4=CC(=O)C=C[C@]4(C)[C@H]3C(=O)C[C@]2(C)[C@@]1(O)C(=O)CO,3.83% [at 42.5 µM],–
CC[N+](C)(CC)CCOC(=O)C1c2ccccc2Oc2ccccc21,-1.25% [at 42.5 µM],–
CO/N=C(\C(=O)N[C@@H]1C(=O)N2C(C(=O)O)=C(CSc3nc(=O)c(O)nn3C)CS[C@H]12)c1csc(N)n1,1.16% [at 42.5 µM],–
CC(=O)N[C@H]1[C@H]([C@H](O)[C@H](O)CO)OC(C(=O)O)=C[C@@H]1N=C(N)N,-3.16% [at 42.5 µM],–
CCOc1ccc2nc(S(N)(=O)=O)sc2c1,0.546% [at 42.5 µM],–
O=S(=O)(O)c1cccc2c(S(=O)(=O)O)cccc12,-1.02%,–
NC(=O)N[C@@H](CCC(=O)O)C(=O)O,1.18% [at 42.5 µM],–
CNCC(O)c1ccc(O)c(O)c1 (configuration not stated),–,29.8 µM (active)
[Ca+2],0.0029%,–
O=C(O)CC(C(=O)O)S(=O)(=O)O (configuration not stated),-2.08%,–
CC(=O)C1CCCCC1=O (configuration not stated),0.915%,–
CO[C@@]1(NC(=O)C(C(=O)O)c2ccc(O)cc2)C(=O)N2C(C(=O)O)=C(CSc3nnnn3C)CO[C@@H]21 (some centres not stated),-1.52% [at 42.5 µM],–
O=S(=O)(O)c1cccc2ccccc12,3.41%,–
CC[N+](CC)(CC(=O)Nc1c(C)cccc1C)Cc1ccccc1 (tested in a mixture with another compound),4.69% [at 42.5 µM],–
CN(C)C(=O)Oc1cccc([N+](C)(C)C)c1,5.45% [at 42.5 µM],–
CCN[C@@H]1C[C@H](N)[C@@H](OC2OC(CN)=CCC2N)[C@H](O)[C@H]1O[C@H]1OC[C@](C)(O)[C@H](NC)[C@H]1O (some centres not stated),7.38% [at 0.349 µM],–
O=C(O)CNC(=O)c1ccc(CO)o1,-2.38%,–

SMILES,"activity change, negative = cytotoxicity",Potency
CC(C)(C)C(=O)Oc1ccc(S(=O)(=O)Nc2ccccc2C(=O)NCC(=O)O)cc1,-2.05% [at 42.5 µM],–
CN(C)CCN(C)CCN(C)C,2.78%,–
Cc1c(N)c(=O)n(-c2ccccc2)n1C,-1.84% [at 42.5 µM],–
NCCCC[C@H](N[C@@H](CCc1ccccc1)C(=O)O)C(=O)N1CCC[C@H]1C(=O)O,1.08% [at 42.5 µM],–
Nc1ccn([C@@H]2O[C@H](CO)[C@@H](O)C2O)c(=O)n1 (some centres not stated),-0.115%,–
CC(C(=O)O)c1cccc(Oc2ccccc2)c1 (configuration not stated),1.15% [at 42.5 µM],–
O=C(O)CCCC[P+](c1ccccc1)(c1ccccc1)c1ccccc1,-1.81% [at 42.5 µM],–
COc1cc(C)nc(-n2nc(C)cc2OC)n1,1.99% [at 42.5 µM],–
CCCCCCCCCCCCCCCCCCO,6.02% [at 42.5 µM],–
CC12CCC(C(=O)C1=O)C2(C)C (configuration not stated),6.45%,–
Cc1ccc(C(=O)c2ccc(CC(=O)O)n2C)cc1,1.02% [at 42.5 µM],–
C[N+]1(C)CCCC(OC(=O)C(O)(c2ccccc2)c2ccccc2)C1 (configuration not stated),5.64% [at 42.5 µM],–
CCCCCCCCCCCCCCC(=O)O,-0.506%,–
NCCCC(N)(C(=O)O)C(F)F (configuration not stated),3.83% [at 42.5 µM],–
Cc1coc2ccccc2c1=O,2.76% [at 42.5 µM],–
CC(C)COC(=O)c1ccc(N)cc1,0.85% [at 42.5 µM],–
CN1[C@@H]2CC[C@H]1CC(OC(=O)C(O)c1ccccc1)C2 (some centres not stated),5.01% [at 42.5 µM],–
COc1cccc(OC)c1C(=O)N[C@@H]1C(=O)N2[C@@H]1SC(C)(C)[C@@H]2C(=O)O,-1.39% [at 42.5 µM],–

# — PubChem BioAssay (Tox21)
